In PubChem BioAssay AID1214 (Sanford-Burnham Center for Chemical Genomics, 2008):
Out of some 190,000 compounds screened, about 10 (0.005%) were called active.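 The calls were made as follows: active = activation factor of 2 or more at 20 µM, relative to plate controls; inactive = the rest.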 Not all results are given here.

The compounds below were run against Mannose-6-phosphate isomerase (Homo sapiens) (UniProt P34949) (assay: activators of human PMI, primary screen, biochemical, fluorescence intensity, near-Km mannose 6-phosphate (AID 1214)). Details: purified human PMI, coupled resazurin fluorescence, 20 min; at 20 µM; stronger effect = higher value; 1 = vehicle control, 0 substrate-free wells.
Chain of Mannose-6-phosphate isomerase (Homo sapiens) (P34949 whole entry, looked up): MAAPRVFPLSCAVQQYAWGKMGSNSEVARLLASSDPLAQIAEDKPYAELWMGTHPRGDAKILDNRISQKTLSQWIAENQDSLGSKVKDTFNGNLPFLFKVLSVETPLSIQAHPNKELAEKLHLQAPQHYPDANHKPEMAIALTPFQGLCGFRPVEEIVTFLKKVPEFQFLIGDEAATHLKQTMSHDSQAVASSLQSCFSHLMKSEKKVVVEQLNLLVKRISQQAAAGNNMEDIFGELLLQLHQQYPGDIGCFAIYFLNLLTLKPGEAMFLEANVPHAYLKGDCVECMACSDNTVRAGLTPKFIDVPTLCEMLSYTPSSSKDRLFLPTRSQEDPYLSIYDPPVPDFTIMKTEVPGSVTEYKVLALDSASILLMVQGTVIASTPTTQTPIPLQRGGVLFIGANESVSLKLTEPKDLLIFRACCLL

Activation factor, inactive:
COC(=O)c1cc(NC(=O)CN2CCN(C(C)=O)CC2)cc(C(=O)OC)c1 0.9
C/C(N)=C(/C#N)C(=O)COC(=O)CNS(=O)(=O)c1ccc(C)cc1 1
CCNC(=O)CC1C(=O)N(c2ccc(F)cc2)C(=O)N1CCc1sccc1C (configuration not stated) 1.1
CCOc1ccc(C(C)=O)cc1CSc1nnc(-c2ccncc2)n1CCOC 1.1
CCOCCCNCc1ccc(OCc2ccc(F)cc2)c(OC)c1 0.9
CCCCc1nnc(NC(=O)CSc2nc(N)cc(=O)[nH]2)s1 0.8
O=C(NCCN1C(=O)S/C(=C\c2cccnc2)C1=O)c1cccc(OC(F)F)c1 0.9
O=C1/C(=C\c2cccnc2)CN(Cc2ccccc2)C/C1=C\c1cccnc1 0.9
Cc1nnc(SC(C(=O)Nc2cc(Cl)cc(Cl)c2)c2ccccc2)[nH]c1=O (configuration not stated) 1
CC(C)CC(=O)NC(=S)NNC(=O)c1cccc([N+](=O)[O-])c1 0.9
CC1CCCCN1C(=S)NCc1ccccc1 (configuration not stated) 0.9
CN(C)S(=O)(=O)c1ccc(NC(=O)N2CCOCC2)cc1 1
Cc1cc(C(=O)COC(=O)CNC(=O)c2ccc(F)cc2)c(C)n1Cc1ccco1 0.9
Cc1ccc2nc(-c3cccnc3)c(NC3CCCC3)n2c1 0.9
CC(C)[C@H](NC(=O)c1ccc(F)cc1)C(=O)OCC(=O)NC(=O)c1cccn1C 0.9
CCOC(=O)C1=C(C)OC(N)=C(C#N)C1c1cncc(-c2ccc(F)cc2)c1 (configuration not stated) 1.1
CCC(C)NC(=O)c1nn(C)c(=O)c2ccccc12 (configuration not stated) 1.1
O=C(CN1C(=O)CC(c2ccccc2)S(=O)(=O)c2ccccc21)NC1CCCC1 (configuration not stated) 1.1
N#Cc1ccc(CSc2nnc3ccccn23)cc1 1
Cc1ccnc(SCC(N)=O)n1 1.1
CCC(C)(C)C1CCC(=NNC(=O)c2ccc(Br)o2)CC1 (configuration not stated) 1
CCOC(=O)/C(=N\Nc1ccccc1[N+](=O)[O-])c1csc(Nc2ccccc2)n1 0.9
COC(=O)C(C)N=Cc1ccccc1 (configuration not stated) 0.9
Cc1onc(C(=O)NN)c1C(=O)N1CCN(C(c2ccccc2)c2ccccc2)CC1 0.9
CCOCCCNC(=O)C(NC(=O)Cc1c[nH]c2ccccc12)c1ccc(OC)cc1 (configuration not stated) 0.9
CC/C(O)=C1\C(=O)CC(C)(C)CC1=NCCc1nc2ccccc2[nH]1 1.1
N#Cc1ccccc1NC(=O)c1cccc(COc2ccc(Cl)cc2Cl)c1 0.9
